Assay outcomes from PubChem BioAssay.
Cruzain inh Det – cruzain (T. cruzi) inhibition with detergent; actives 0.43% (n = 200,000); P25779; purified cruzain, Z-FR-AMC fluorescence, 0.01% Triton; Potency, µM, usual class: inhibitors; note: nearly all actives have a fitted effect of over 40% in size
Target sequence (P25779 123-467 limits assumed): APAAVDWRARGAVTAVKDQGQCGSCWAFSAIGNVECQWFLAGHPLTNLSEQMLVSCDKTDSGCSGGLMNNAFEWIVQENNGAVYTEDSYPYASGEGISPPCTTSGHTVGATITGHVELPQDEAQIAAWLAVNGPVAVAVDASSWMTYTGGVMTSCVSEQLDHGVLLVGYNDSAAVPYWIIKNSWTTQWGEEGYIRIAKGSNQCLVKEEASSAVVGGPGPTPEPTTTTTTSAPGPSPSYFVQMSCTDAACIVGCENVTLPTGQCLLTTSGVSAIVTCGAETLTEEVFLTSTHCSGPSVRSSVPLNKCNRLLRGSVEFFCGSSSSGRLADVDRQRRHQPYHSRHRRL
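Z-FR-AMC hydrolysis (2 uM substrate) by cruzain (1.5 nM) monitored kinetically at ex 360/em 450 nm after 15 min room-temperature compound exposure; 0.01% Triton X-100, pH 5.5, 5 mM DTT.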
Cruzain inh noDet – cruzain (T. cruzi) inhibition without detergent. purified cruzain, Z-FR-AMC fluorescence, no detergent. Potency, µM, hits mostly inhibitors. actives 2.3% (n = 200,000); note: nearly all actives have a fitted effect of over 40% in size
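Purified cruzain at 1.5 nM, pre-incubated 15 min with compound at room temperature in 100 mM sodium acetate pH 5.5, 5 mM DTT, 0.00005% Triton X-100. Reaction started with 2 uM Z-FR-AMC; AMC fluorescence increase over 60 s gives rate.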
Hits are given with their value; - = inactive; ? = inconclusive. Hits are enriched below; roughly 2.6% of the tested compounds scored in any of these assays. Calls come from the whole dose curve; as a rule, active = well fitted curve in the direction sought with a large enough effect; inconclusive = small, poorly fitted or top-dose-only effect, or another doubt; inactive = no such curve, though single readings can be large; an effect the other way counts as inactive or inconclusive.

SMILES | Cruzain inh Det | Cruzain inh noDet
CC(C)c1ccc(NC(=O)CN2C(=O)COc3ccc(S(=O)(=O)N4CCCCCC4)cc32)cc1 | - | -
COc1ccccc1NS(=O)(=O)c1ccc(N/N=C(\C)C(C)C)c([N+](=O)[O-])c1 | - | -
Nc1nc(NCC2CCC(CNS(=O)(=O)c3cccc4ccccc34)CC2)nc2ccccc12 (stereo unspecified) | - | ?
Cc1ccc(-n2cnc3cc(C(=O)NC4CCCCCC4)ccc32)c(C)c1 | - | -
COc1ccc(C)cc1NC(=O)c1cc2c(s1)-c1ccccc1SC2 | - | 16µM
COc1ccc(N=C2C(=Nc3ccc(OC)cc3)N(c3ccc(OC)cc3)C(=S)N2c2ccccc2)cc1 | - | ?
COc1cccc(NC(=O)c2c(N3CCCC3=O)c3cc(C)ccc3n2C)c1 | - | -
CC(/C=N/NC(=O)c1ccc(CN2c3cccc4cccc(c34)S2(=O)=O)cc1)c1ccccc1 (stereo unspecified) | - | 10µM
COc1cccc(NC(=O)CCc2nnc3n(Cc4ccccc4Cl)c(=O)c4ccccc4n23)c1 | - | -
CCOc1ccc(CCNC(=O)C2CCN(c3nnc(-n4cccc4)s3)CC2)cc1OCC | - | -
O=C(CSc1nnc(COc2ccc3c(c2)CCCC3)o1)Nc1ccc(F)cc1 | - | 25µM
COc1cccc(CSc2nc3n(n2)C(CC(C)C)C(C(=O)Nc2ccccc2OC)=C(C)N3)c1 (stereo unspecified) | - | -
COc1ccc(-c2cc(-c3ccc(C)cc3)nc(SCc3nnc(-c4ccccc4)o3)c2C#N)cc1OC | - | 10µM
CCCCOc1ccc(C(=O)Nc2cccc(-c3nc4cccnc4s3)c2)cc1 | - | -
COc1ccccc1/C=C\C=N\n1c(-c2ccc(Cl)cc2Cl)n[nH]c1=S | - | 31.6µM
Cc1ccc(Cl)cc1N1CCN(C(=O)c2cnn(C)c2C2CCN(C(=O)OC(C)(C)C)CC2)CC1 | - | -
COc1cccc(NC(=O)Nc2nnc(-c3ccccc3SCc3ccccc3)s2)c1 | - | 3.2µM
COc1ccc(-c2cn3nc(N4CCCC(C(=O)NCc5ccc(Cl)cc5)C4)sc3n2)cc1 (stereo unspecified) | 14µM | -
CC(C)C(=O)Nc1nnc(SCc2cc(=O)n3ccccc3n2)s1 | - | -
Cc1ccc(N2C(=O)CS(=O)(=O)C23C(=O)N(Cc2cccc(F)c2)c2ccccc23)cc1Cl (stereo unspecified) | - | 2µM
CCc1ccc(CNC(=O)CN2C(=O)C3CCCCN3c3ccc(C(=O)N4CCCC4)cc32)cc1 (stereo unspecified) | - | -
COc1ccc(-c2cc([C@H](O)C3CCCCN3)c3ccccc3n2)cc1 (stereo partly specified) | - | -
CCc1cccc(NC(=O)c2ccc3c(c2)c(C)c(C)n3Cc2ccc(F)cc2)c1 | - | 16µM
COc1cccc(N2CCN(C(=O)c3cc4cc5cc(C)ccc5nc4s3)CC2)c1 | - | -
COc1ccc(-c2nn(-c3ccccc3)cc2/C=N/NC(=O)c2ccc3c(c2)OCO3)cc1 | - | ?
SMILES | Cruzain inh Det | Cruzain inh noDet
Cc1ccc(C2=CC(c3ccccc3F)n3c(nc4ccccc43)N2)cc1C (stereo unspecified) | - | -
CC1CCN(C(=O)CSc2c(C(C)C)cnc3c2c(=O)n(C)c(=O)n3C)CC1 | - | -
O=C(NCc1ccccc1Cl)C(=O)NCC(c1cccs1)S(=O)(=O)c1ccccc1 (stereo unspecified) | - | -
C[C@]12CC[C@H](O)CC1=CC[C@H]1[C@@H]2CC[C@@]2(C)C(N(CCO)CCO)CC[C@@H]12 (stereo partly specified) | - | -
Cc1sc(NC(=O)COc2ccccc2)c(C#N)c1-c1ccccc1 | ? | -
Cc1ccc(S(=O)(=O)NNC(=O)c2cc3cc4ccccc4nc3s2)cc1 | - | -
O=C(Nc1ccc(F)cc1F)c1ccc(COc2c(F)c(F)cc(F)c2F)o1 | - | -
Cc1ccc(/C=C2\SC(=S)N(CC(=O)Nc3ncc(Cc4ccccc4Cl)s3)C2=O)cc1 | - | 3.2µM
Oc1cccc(Nc2nc(NCC3CCCO3)c3ccccc3n2)c1 (stereo unspecified) | 18µM | 13µM
Cc1nn(C(C)C(=O)NCc2ccc(OC(C)C)cc2)c(=O)c2c1sc1ccccc12 (stereo unspecified) | ? | -
Cc1cc(NC(=O)c2ccc(F)cc2F)n(-c2nc3ccccc3[nH]2)n1 | - | 20µM
COc1cc2nc(Nc3cccc(C)c3)nc(N)c2cc1OC | ? | -
CN1CCN(c2ncc3ncc(=O)n(C[C@H]4CCCO4)c3n2)CC1 | ? | 20µM
Cc1ccc(C)c(NC(=O)CSc2ncc(S(=O)(=O)c3ccc(C)c(Cl)c3)c(=O)[nH]2)c1 | - | -
Cc1cccc(Cn2cc(S(=O)(=O)c3ccc(Cl)cc3)c(=O)c3cc4c(cc32)OCO4)c1 | - | ?
COc1ccc(C(=O)NC2(C(F)(F)F)C(=O)NC(C)=C2C#N)cc1 (stereo unspecified) | - | -
CCn1c(C(=O)Nc2cc(C)cc(C)c2)cc2sc(Cl)cc21 | - | ?
COc1ccc(CNC(=O)CN2C(=O)CC(c3ccc(C)c(C)c3)=Nc3ccccc32)cc1 | - | -
COC(=O)c1ccc(-n2c(C)cc(C(=O)COC(=O)CC3Sc4ccccc4NC3=O)c2C)cc1 (stereo unspecified) | - | 25µM
